Source: PubChem (several laboratories)
This is a sample that favours compounds with a hit; in the whole collection about 2.1% have one here.
BJeLR viability: MLPCN primary cell-based screen for lethality selective to Ras in HRASV12 cells; BJeLR (HRASV12) viability, CellTiter-Glo ATP luminescence, 48 h; inhibition, % (test concentration not listed); hit rate 0.17% among 300,000; in the data active means inhibition above about 50%
PfHsp40 yeast: rescue of yeast from PfHsp40 toxicity, primary screen, S. cerevisiae, ATP luminescence; AID 504582, 2011; S. cerevisiae expressing PfHsp40, growth rescue; growth rescue, % at 12.5 µM; hit rate 0.68% among 340,000; in the data active means growth rescue above about 28%, passing the limit was not always enough;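 further: yeast W303a lacking pdr1 and pdr3 grown in galactose medium; growth measured after three days at 30 °C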
VHR inh abs: VHR1 phosphatase inhibitors, primary screen, biochemical, absorbance, uHTS; recombinant VHR phosphatase, pNPP absorbance; inhibition, % at 13.3 µM; Dual specificity protein phosphatase 3 (Homo sapiens), P51452; hit rate 0.52% among 290,000; AID 1654, 2009; in the data active means inhibition above about 50%
Target sequence (P51452 whole entry, looked up): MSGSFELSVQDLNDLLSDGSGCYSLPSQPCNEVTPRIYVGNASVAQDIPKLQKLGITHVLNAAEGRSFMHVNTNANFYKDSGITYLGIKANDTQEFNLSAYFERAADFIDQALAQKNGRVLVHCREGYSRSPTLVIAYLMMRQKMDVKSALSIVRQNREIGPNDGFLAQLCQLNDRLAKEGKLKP
MazF activator: activators of E. coli MazEF toxin-antitoxin RNase, primary screen, biochemical, fluorescence, uHTS. FAM/BHQ RNA-DNA oligo cleavage fluorescence, 5 h. activation, % at 20 µM. hit rate 0.32% among 350,000. AID 504720, 2011; in the data active means activation above about 50%
Target sequence (P0AE70 whole entry, looked up): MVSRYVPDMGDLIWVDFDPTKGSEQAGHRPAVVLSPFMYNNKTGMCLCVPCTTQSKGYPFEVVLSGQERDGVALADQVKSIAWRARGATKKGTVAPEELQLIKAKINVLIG
PrPC surface inh: inhibitors of human cell surface prion protein PrPC, primary screen, cell-based, TR-FRET. TR-FRET read-out. inhibition, % at 13.8 µM. hit rate 0.43% among 370,000. AID 720596, 2013; in the data active means inhibition above about 24%; further: 0% = median of the test wells and 100% = reference compound wells
PrP UTR inh: inhibition of PrP 5' UTR reporter expression; cell-based PrP 5' UTR mRNA reporter, plate reader; inhibition, % (test concentration not listed); hit rate 0.35% among 340,000; AID 488862, 2010; in the data active means inhibition above about 52%; further: 0 = median of the neutral control wells
Numbers without * were called inactive; nt = no result given.

SMILES	BJeLR viability	PfHsp40 yeast	VHR inh abs	MazF activator	PrPC surface inh	PrP UTR inh
Cc1cccc(C(=O)Nc2ccc(C(=O)N3CCCCC3C)cc2)c1 (stereo not drawn)	1	1	57*	-1	-1	-11
O=C(NC1CCCc2c1cnn2-c1ccc(F)cc1F)c1csnn1 (stereo not drawn)	3	1	54*	0	2	2
CC(C)C(=O)c1cc2c(cc1NC(=O)c1ccccc1)OCCO2	-1	1	29	-4	3	7
CCOC(=O)c1ccc(NC(=S)NNC(=O)c2cc(-c3cccnc3)nc3ccccc23)cc1	-6	154*	14	3	4	-13
CCOC(=O)c1[nH]c(C)c(C(=O)N2CCc3ccccc32)c1C	52*	-1	23	3	2	50
Cc1cc(C)c(C)c(OCCOCCN2CCN(C)CC2)c1	-1	123*	-10	4	-6	-14
CCOc1cccc(/C=C/c2ccc3cccc(O)c3n2)c1OC	10	168*	nt	-9	-20	nt
CCCc1nc2c(=O)n(C)c(=O)nc-2n(C)n1	nt	125*	nt	3	17	-3
Cc1ccc(NCc2nnc(SCC(=O)c3ccc4c(c3)OCCO4)o2)c(C)c1	9	1	13	52*	1	-13
CCOC(=O)[C@]12CCCCC/C=C\1N(Cc1ccc(OC)cc1)C(=O)[C@H]2CC(=O)NCCCOC	nt	nt	nt	nt	4	nt
CC(O)c1nc2ccccc2n1Cc1ccccc1 (stereo not drawn)	-3	0	20	-37	10	-2
CCOC(=O)C(C)Sc1nc(-c2ccccc2)nc2ccc(F)cc12 (stereo not drawn)	-4	1	26	3	1	-16
COc1ccc(N2CCN(C(=O)c3ccc4c(=O)n(Cc5ccc6c(c5)OCO6)c(=O)[nH]c4c3)CC2)cc1	-12	0	6	10	-2	-13
COc1ccc(COC(=O)c2cc([N+](=O)[O-])ccc2N2CCOCC2)cc1F	55*	1	nt	4	-1	2
COc1ccc(NC(=O)C2CC(=O)N(c3ccccc3C)C2)c(OC)c1 (stereo not drawn)	9	1	58*	10	8	-17
COc1cc(C2(c3ccc(O)c(OC)c3)C(=O)Nc3c(Br)cc(Br)cc32)ccc1O	-12	66*	nt	4	0	-15
O=C(Nc1ncccc1O)c1cccc(S(=O)(=O)N2CCc3ccccc32)c1	13	66*	2	3	0	-14
O=C1C=CC2(O[C@H](c3ccccc3)[C@@H](c3ccccc3)O2)[C@H](Sc2ccccc2O)C1	nt	5	nt	-11	89*	36
CC(O)c1nc2ccccc2n1C1CCCCC1 (stereo not drawn)	1	74*	16	10	-1	-19
O=C1c2cccc(Cl)c2C(=O)c2c1cccc2N1CCCC1	4	381*	nt	-3	-13	6
Cc1cc(NC(=O)CN2CCN(c3ccc(O)cc3)CC2)no1	-12	0	23	1	-8	-16
O=C(Nc1ccc(F)cc1)c1ccc(C(=O)N2CCOCC2)cc1	8	0	nt	2	-4	-14
CCc1cc2cc3c(cc2nc1SCC(=O)Nc1nccs1)OCO3	2	-1	45	56*	-3	-6
COc1ccc(-n2nc(C(=O)NCC(=O)N3CCC4(CC3)OCCO4)c3ccccc3c2=O)c(OC)c1	-4	0	56*	0	-8	-7
COc1cccc(CN(C)C(=O)Cc2ccc(OC)c(S(=O)(=O)N3CCOCC3)c2)c1	-7	0	nt	3	6	-19
SMILES	BJeLR viability	PfHsp40 yeast	VHR inh abs	MazF activator	PrPC surface inh	PrP UTR inh
O=C(CCS(=O)(=O)c1ccccc1)Nc1ccccn1	4	0	60*	-1	-4	-19
CCC1CCc2sc(C(=O)NC3CCN(Cc4ccccc4)CC3)cc2C1 (stereo not drawn)	-3	0	nt	-8	6	-20
CCCCNc1c(-c2cccc(-c3ccc(OC)cc3)c2)nc2cc(C)ccn12	nt	8	nt	-19	18	-10
CC(=O)NC(CC(=O)OCC(=O)N1CCN(S(=O)(=O)c2ccc(C)cc2C)CC1)c1ccccc1 (stereo not drawn)	nt	0	nt	-5	5	4
O=c1c2ccccc2ncn1-c1ccc(Cl)cc1[N+](=O)[O-]	-3	0	11	-3	-29	-11
CC(=O)OC12CCCN(C1)/C(=C/c1cccnc1)C2 (stereo not drawn)	nt	nt	nt	nt	-7	nt
Cc1c(S(=O)(=O)N(C)C2CCCCC2)c(=O)n(C)c(=O)n1C	-3	1	nt	4	6	-126
COc1ccc(OC)c(-c2cc(C(=O)Nc3c(C)nn(Cc4ccccc4)c3C)no2)c1	6	-1	4	0	5	5
O=C(CN(Cc1ccccc1F)C(=O)c1csnn1)NCc1ccc2c(c1)OCO2	3	-1	11	8	3	-1
Cc1cc(C)c(NC(=O)Cn2nnc(C(=O)NCc3ccc4c(c3)OCO4)c2N)c(C)c1	5	2	-7	70*	nt	-30
CN(C(=O)CSc1nc(-c2ccc(F)cc2)cs1)C1CCS(=O)(=O)C1 (stereo not drawn)	8	-2	24	3	-6	-8
FC(F)(F)Sc1ccc(NC(=S)NCc2ccccc2)cc1	-3	148*	1	1	7	-8
O=[N+]([O-])c1ccc(NC(=S)N2CCCC2)cc1	0	0	51*	7	-7	-9
O=c1[nH]c(C2CCCN(S(=O)(=O)Cc3ccccc3)C2)nc2c1nnn2Cc1cccc(Cl)c1 (stereo not drawn)	10	-1	24	-2	6	-15
COc1cc2c(=O)n(CCC(=O)NCC3CCCO3)c(=O)n(CC(=O)c3ccc(Cl)cc3)c2cc1OC (stereo not drawn)	-8	0	51*	10	8	-17
O=C(Nc1cccc2ncccc12)c1ccc(Cl)cc1	2	0	-8	110*	11	-21
Cc1ccc(C)c2c1cc(C)c1nnc(SCC(=O)N3CCCc4ccccc43)n12	2	-1	60*	1	-7	-4
COc1ccc2nc(C(F)(F)Cl)c(C#N)c(N)c2c1	-4	2	25	0	0	0
Nc1c(Cl)ncnc1N/N=C/c1ccc2ccccc2n1	nt	503*	2	3	5	-22
